Measurements as given in PubChem BioAssay (NCI).
This is part of a sample that, as a whole, favours compounds with a hit. Of some 79,000 tested, about 15% had one in any assay. Rule as the data show it: active = growth inhibition above about 70%; inactive = the rest.

Columns and labels:
[1] = NCI Yeast Anticancer Drug Screen. Data for the rad50 strain (AID 155);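 also: 0% = growth of vehicle-only cultures of the same strain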; conditions: S. cerevisiae rad50 strain growth inhibition; at 50.0 µM; active compounds read high
Summary of the method: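 Relative growth inhibition (compound vs vehicle) was measured in yeast with a defined repair-gene alteration.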

[2] = NCI Yeast Anticancer Drug Screen. Data for the mec2-1 strain (AID 157); conditions: S. cerevisiae mec2-1 strain, at 50.0 µM, active compounds read high
Summary of the method: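 Using mec2-1 yeast: add compound, measure growth, express inhibition versus vehicle-treated cultures.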

[3] = NCI Yeast Anticancer Drug Screen. Data for the sgs1 mgt1 strain (AID 161);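 also: 0% = growth of cultures given vehicle only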; conditions: S. cerevisiae sgs1 mgt1 strain, at 50.0 µM, active compounds read high
Summary of the method: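 Growth of a repair-deficient yeast mutant was monitored after compound treatment and expressed as inhibition relative to vehicle-treated cultures.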

[4] = NCI Yeast Anticancer Drug Screen. Data for the cln2 rad14 strain (AID 165);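 also: 0% = growth equal to vehicle treated cultures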; conditions: S. cerevisiae cln2 rad14 strain, at 50.0 µM, active compounds read high
Summary of the method: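 Yeast strain cln2 rad14, bearing defects in cell cycle control and DNA repair, serves as the test system; values reflect growth inhibition compared with vehicle.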

[5] = NCI Yeast Anticancer Drug Screen. Data for the bub3 strain (AID 167); conditions: S. cerevisiae bub3 mutant strain, at 50.0 µM, active compounds read high
Summary of the method: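 Screening used yeast with an engineered genetic alteration affecting cell cycle control. Compound-exposed cultures were compared with vehicle cultures, and reduced growth was taken as inhibition.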

[6] = NCI Yeast Anticancer Drug Screen. Data for the mlh1 rad18 strain (AID 175); conditions: S. cerevisiae mlh1 rad18 strain growth inhibition; at 50.0 µM; active compounds read high
Summary of the method: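 Steps: expose repair-defective yeast to compound; measure growth; express inhibition against vehicle-treated controls.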

Measured: growth inhibition

Cc1cccc(I)c1
inactive: [1] -21.4% | [2] -24.4% | [3] -4.95% | [4] -2.1% | [5] -2.55% | [6] 17.2%

CCCCCCCCCCCCCCCCOC(=O)c1cc([N+](=O)[O-])cc([N+](=O)[O-])c1Sc1ncnc2nc[nH]c12
inactive: [1] -3.8% | [2] -7.8% | [3] 3.5% | [4] -2.35% | [5] -21.2% | [6] -32.2%

CC(=O)Oc1cc2c(c3ccccc13)CCC2=O
inactive: [1] 13.4% | [2] 7.2% | [3] -7.85% | [4] -0.9% | [5] 20.4% | [6] 6.05%

C1CCCNCCNCCNCC1
inactive: [1] -4.4% | [2] -17.1% | [3] -18.9% | [4] 16.1% | [5] -20.8% | [6] 19.1%

Cc1cc(Cl)c(Cl)cc1NC(=O)c1c(Br)c(Br)c(Br)c(Br)c1C(=O)O
inactive: [1] 0.7% | [2] 11.4% | [3] 8% | [4] -16.1% | [5] -3.2% | [6] 28.4%

CC12OC(=O)CC1C(c1ccccc1)(c1ccccc1)O2 (configuration not stated)
inactive: [1] -7% | [2] -8% | [3] 4.1% | [4] -50.2% | [5] 2.75% | [6] -1.85%

CC(C)=CCNc1ccccc1
inactive: [1] -11.3% | [2] -24.1% | [3] 1.7% | [4] 17.4% | [5] 1.05% | [6] -7.3%

CCC(C)C1NC(=S)N(c2ccccc2)C1=O (configuration not stated)
inactive: [1] -8.65% | [2] 7.05% | [3] -18.1% | [4] -0.55% | [5] -9% | [6] -30.4%

Clc1nc(-c2ccccc2)nc2ccccc12
inactive: [1] -10.1% | [2] -17.6% | [3] -18.2% | [4] -29.6% | [5] -19.8% | [6] -7.25%

Clc1ccc(OCc2nnc3n2N=C(c2ccc(Br)cc2)CS3)cc1
inactive: [1] 5.5% | [2] 8.35% | [3] 8.8% | [4] 7.05% | [5] -5% | [6] 13.6%

COc1cc2ccnc([C@@H](OC(=O)c3ccccc3)c3ccc(OC)c(OC)c3OC)c2cc1OC
inactive: [1] 10.4% | [2] 9.25% | [3] 40.9% | [4] 6.25% | [5] 0.05% | [6] 52.4%

CC(=O)Nc1ccc(Cc2[nH]c(=O)[nH]c(=O)c2Br)cc1
inactive: [1] 4.3% | [2] -30.9% | [3] -19.6% | [4] -0.6% | [5] 1.05% | [6] -16.2%

CC(=O)OC1(C)N=NC2(CCCCC2)O1 (configuration not stated)
inactive: [1] 3.45% | [2] -22.4% | [3] -37.1% | [4] 7.5% | [5] -12.1% | [6] -12.3%

Brc1cccc(N=NN2CCCC2)c1
inactive: [1] 14.7% | [2] 25.4% | [3] 28.9% | [4] 9.6% | [5] 7.7% | [6] 47.1%

NS(=O)(=O)c1nc(S(=O)(=O)O)c2[nH]cnc2n1
inactive: [1] 3.7% | [2] -0.35% | [3] -6.75% | [4] -4.2% | [5] -45.3% | [6] 14.2%

Cc1cn(C2CC(O)C(O)C(C)O2)c(=O)[nH]c1=O (configuration not stated)
inactive: [1] 22.2% | [2] 6.15% | [3] 24.6% | [4] 5.8% | [5] 12.2% | [6] 25.4%

CCOC(=O)C(Br)(C(=O)OCC)C(C)C
inactive: [1] 3.75% | [2] -0.8% | [3] -16.8% | [4] -16% | [5] 10.8% | [6] 9.1%

CN(C)CCSCC(=O)N1c2ccccc2Sc2ccc(Cl)cc21
inactive: [1] -5.25% | [2] -7.45% | [3] -2.9% | [4] 17.6% | [5] 7.95% | [6] -0.5%

OC1c2ccccc2CCCC1N1CCCCC1 (configuration not stated)
inactive: [1] 41% | [2] 5.35% | [3] 27.8% | [4] 6.75% | [5] 12.1% | [6] 16.9%

Cc1no[n+]([O-])c1NC(=O)OCc1ccccc1
inactive: [1] -1.8% | [2] -11% | [3] -2.6% | [4] -37.8% | [5] -15.3% | [6] 6.9%

C/C(=N/NC(=O)C(N)=O)C(CC(C(=O)Nc1ccccc1C)/C(C)=N\NC(=O)C(N)=O)C(=O)Nc1ccccc1C (configuration not stated)
inactive: [1] 0.75% | [2] -0.6% | [3] -8.1% | [4] -12.2% | [5] 8.05% | [6] -12.6%

COC(=O)Cc1oc(=O)n(-c2ccccc2)c(=O)c1C(=O)OC
inactive: [1] 6.75% | [2] -3.05% | [3] 2.05% | [4] -10.5% | [5] 10.1% | [6] -3.6%

O=c1[nH]cc(CNc2ccccc2)c(=O)[nH]1
inactive: [1] -5.5% | [2] 4.75% | [3] -9.45% | [4] -27.8% | [5] -18.2% | [6] 8.5%

[Mn+2].[NH-]CC(=O)NC(Cc1ccccc1)C(=O)O.[NH-]CC(=O)NC(Cc1ccccc1)C(=O)O (configuration not stated)
inactive: [1] -15.5% | [2] -11.3% | [3] -10.7% | [4] -34.2% | [5] 4.05% | [6] -8%

Cc1cccc2sc(=S)[nH]c12
inactive: [1] 35% | [2] 18.6% | [3] 28.9% | [4] 19.9% | [5] 29.8% | [6] 30.6%

CC(=O)c1cc2c(cc1C)C(C)(C)CCC2
inactive: [1] 8.45% | [2] 14.2% | [3] 3.1% | [4] -47.7% | [5] -16.4% | [6] 13.1%

CC(=O)OC1CCC2(C)C(CCC3(C)C2CC=C2C4CC(C)(C)CCC4(C)CCC23C)C1(C)C (configuration not stated)
inactive: [1] 5.85% | [2] -1% | [3] -8.8% | [4] -1.6% | [5] 6.05% | [6] -5.3%

O=S(=O)(O)C1=CC(=N/Cl)/C=CC/1=N\Cl
inactive: [1] -25.8% | [2] -23.8% | [3] -14.6% | [4] -4.15% | [5] -42% | [6] -25.2%

CN(C)C(=O)c1cccc([N+](=O)[O-])c1
inactive: [1] 1% | [2] -3.5% | [3] -4.65% | [4] 2.65% | [5] 13.2% | [6] 31.9%

O=C(O)C1C2CC(C(Br)C2Br)C1C(=O)O (configuration not stated)
inactive: [1] -6.55% | [2] 0.75% | [3] -21.7% | [4] 9.9% | [5] -5.85% | [6] -12.2%

CC1=C(C(=O)Nc2ccccc2C)C(c2ccco2)C(C(=O)Nc2ccccc2C)=C(C)N1C
inactive: [1] -7.45% | [2] -6.6% | [3] -38.1% | [4] -15.5% | [5] -9.6% | [6] -8.8%

C(=C\c1cc(CCc2nc3ccccc3[nH]2)[nH]n1)/c1ccccc1
inactive: [1] -4.4% | [2] -16.5% | [3] -12.3% | [4] 22.6% | [5] -4.25% | [6] -15.2%

C#CC1(NC(=O)c2ccccc2C(=O)Nc2cccc(C(F)(F)F)c2)CCCCC1
inactive: [1] -12.9% | [2] -19.1% | [3] -14.2% | [4] 11.3% | [5] -20.1% | [6] -14.2%

O=C(Oc1ccc2c(=O)cc(-c3ccccc3)oc2c1OC(=O)c1ccccc1)c1ccccc1
inactive: [1] 3% | [2] 7.6% | [3] -0.85% | [4] -3.15% | [5] -14.1% | [6] 3%

CCOC(=O)/C=C(\C)c1ccc(Cl)cc1
inactive: [1] 4.4% | [2] -18.6% | [3] -1.6% | [4] 3.8% | [5] -10.1% | [6] 14.7%

COC(=O)CCc1cccnc1/C=N/O
inactive: [1] -26.9% | [2] -31.8% | [3] -11.8% | [4] 4.7% | [5] -11.7% | [6] -17.4%

COc1ccc(-c2coc3c4c(c5c(c3c2=O)OC(C)(C)CC5)OC(C)(C)C=C4)cc1OC
inactive: [1] 11.3% | [2] 10.8% | [3] 15.7% | [4] 38% | [5] 18.1% | [6] 39.5%

COC(=O)/C(C#N)=C(/NCCN)Nc1ccccc1
inactive: [1] -10.5% | [2] -16.4% | [3] -39% | [4] 10.1% | [5] -3.1% | [6] -8.15%

C/C=C/C=C/C=N\O
inactive: [1] 16.6% | [2] 3.1% | [3] -6.65% | [4] -2.8% | [5] -1.45% | [6] 6.8%

C[n+]1ccc(/C=C/c2ccnc3c(O)cccc23)cc1
inactive: [1] 17.5% | [2] 11.7% | [3] -13.4% | [4] -7.3% | [5] -7.4% | [6] 18%

O=C(c1ccccc1)N(Cc1ccccc1)Cc1ccccc1
inactive: [1] 1% | [2] 35.1% | [3] 26.4% | [4] -34.2% | [5] 41% | [6] 28.2%

O=C1/C(=C/c2ccc(O)cc2)CCc2ccc([N+](=O)[O-])cc21
inactive: [1] -10.3% | [2] -1.15% | [3] 9.45% | [4] 13.8% | [5] -0.8% | [6] -55.4%
